CBX7 AlphaScr: CBX7 inhibition, primary AlphaScreen | 66,000 compounds, 1.1% hits | normalised signal (fraction of DMSO) (no concentration beside the values) | AID 1224903 | AlphaScreen His6-CBX7 / biotin-H3K27me3 peptide binding; hits give low values; in the data active = normalised signal below about 0.5
Target sequence (O95931 whole entry, looked up): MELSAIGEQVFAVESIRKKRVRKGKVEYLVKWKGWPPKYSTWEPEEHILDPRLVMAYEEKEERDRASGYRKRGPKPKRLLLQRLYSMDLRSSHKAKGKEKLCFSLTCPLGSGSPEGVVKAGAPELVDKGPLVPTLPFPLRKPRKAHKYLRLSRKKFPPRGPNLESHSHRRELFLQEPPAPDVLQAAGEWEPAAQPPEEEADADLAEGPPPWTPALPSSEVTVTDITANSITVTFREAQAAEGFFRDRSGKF
Numbers stand for hits; i = inactive. The entries come from a sample that favours hits as a whole.

SMILES	CBX7 AlphaScr
CCOc1ccc(NC2c3ccccc3C(=O)N2Cc2ccccc2Cl)cc1 (stereo not given)	i
N#Cc1nc(COc2cccc(Cl)c2)oc1N1CCCCC1	i
Cc1ccccc1-c1nc(CS(=O)(=O)CC(=O)N2CCCCC2)c(C)o1	i
COc1ccc(-c2cn(-c3ccc(Cl)cc3)c(SCC(=O)Nc3cccc(C)c3)n2)cc1OC	i
O=C1CSc2ccc(C(=O)NCCCN3CCOCC3)cc2N1	i
CCc1nnc(NC(=O)c2ccc(S(=O)(=O)N(C)C)cc2)o1	0.042
Cc1ccc(SCC(=O)Nc2nnc(CCS(=O)(=O)c3ccc(Cl)cc3)s2)cc1	i
CCOC(=O)c1[nH]c(C)c(C(=O)NC(C)CC)c1C (stereo not given)	i
Fc1cccc(Cl)c1-c1noc(-c2cc(-c3ccncc3)nc3ccccc23)n1	i
COc1ccc(NC(=O)c2ccc3c(c2)C(=O)N(c2cccc(C)c2)C3=O)cc1	i
Cc1ccc(NC(=O)CC2Nc3ccccc3NC2=O)c(Br)c1 (stereo not given)	i
Cc1ccn2c(NC(=O)c3ccc(F)cc3)c(-c3ccc(F)cc3)nc2c1	i
Cc1ccc(OCCNC(=O)C2CC(=O)N(c3ccc(C)cc3)C2)cc1 (stereo not given)	i
CCc1ccc2oc(-c3cccc(NC(=O)c4ccc(C)cc4)c3)nc2c1	i
COc1cccc(NC(=O)N(CCN(C)C)C(C)c2cccnc2)c1 (stereo not given)	i
Clc1ccc(-c2csc(Nc3ccc(Br)cc3)n2)cc1	i
O=C(NCc1cccnc1)c1cc(-c2ccc3c(c2)OCO3)on1	i
Cc1ccccc1OCCCCCc1c(C)n[nH]c1C	i
COc1ccc(CCNC(=O)C2CC(=O)N(C3CCCCCCC3)C2)cc1OC (stereo not given)	i
COc1ccc(-n2ccnc2SCC(=O)Nc2ccc(C)c(Cl)c2)cc1	0.47
Cc1cc(C)cc(NC(=O)CSc2nccn2-c2ccc(Cl)cc2)c1	0.424
CCOC(=O)c1cnc2c(C)cccc2c1Nc1ccc(N(CC)CC)cc1	0.121
Cc1ccc(Nc2cc(C(=O)NCc3ccccc3)c3ccccc3n2)c(C)c1	i
O=C(CSc1nc(-c2ccccc2)c(-c2ccccc2)o1)Nc1nccs1	i
CCc1ccc(NC(=O)CSc2nccn2-c2cccc(OC)c2)cc1	i
SMILES	CBX7 AlphaScr
CCOc1ccc(NC(=O)c2csc3c2CCC(C)C3)cc1 (stereo not given)	i
Cc1cccc(NC(=O)C2CCC(CNS(=O)(=O)c3cccc4cccnc34)CC2)c1 (stereo not given)	i
O=S(=O)(Nc1cccc2cccnc12)c1ccccc1O	0
COc1ccc(/C=C/c2cc(C(F)(F)F)[nH]c(=O)n2)cc1OC	i
CC1CCc2cc(F)ccc2N1C(=O)CCCN1C(=O)c2cccnc2C1=O (stereo not given)	0.47
CC1CCc2c(sc3ncnc(N4CCN(c5ccccc5)CC4)c23)C1 (stereo not given)	i
CC(C)c1ccc2oc(-c3ccc(NC(=O)c4ccccc4F)cc3)nc2c1	i
Cc1cc(N2CCC(C)CC2)nc2ccc(NC(=O)CCC(=O)N3CCCCCC3)cc12	i
CCOC(=O)c1cnc2c(C)cc(Cl)cc2c1Nc1ccc(N2CCOCC2)cc1	0.257
CCOc1ccc(NC2c3ccccc3C(=O)N2c2cccnc2)cc1 (stereo not given)	i
CCCC1=Nc2cc(C(=O)NCc3ccccc3Cl)ccc2Sc2ccccc21	i
COc1ccc(-c2cc(C(F)(F)F)nc(S(=O)(=O)CCCC(=O)O)n2)cc1OC	i
CC(C)CN(CCCNC(=O)CN1N=C(c2ccc(Cl)cc2)CCC1=O)CC(C)C	i
COc1ccc(CCNC(=O)c2ccc3c(c2)N(Cc2ccccc2F)C(=O)CS3)cc1OC	i
CCCc1cc(-c2[nH]ncc2-c2ccc3c(c2)OCCCO3)c(O)cc1OC	0.47
CCc1cc(-c2[nH]ncc2-c2ccc(F)cc2)c(O)cc1OC	i
CC1CCN(c2oc(COc3cccc(Cl)c3)nc2C#N)CC1	i
COc1ccc(CNc2ccc3c(c2)ncn3-c2ccc(C)cc2)cc1	0.27
COc1cccc(-n2ccnc2SCC(=O)Nc2cc(OC)ccc2OC)c1	i
CCCCOc1ccc(C(=O)Nc2ccc(S(=O)(=O)Nc3nc(C)cc(C)n3)cc2)cc1	i
COc1ccc(CNC(=O)CCc2nc3sc4c(c3c(=O)[nH]2)CCCC4)cc1	i
O=C(NCc1ccccn1)c1cc2c(s1)CS(=O)(=O)C2	i
CC(C)c1ccc2oc(-c3ccc(NC(=O)c4ncn[nH]4)cc3)nc2c1	0.0257
CCC(=O)Nc1nc(C)c(-c2csc(Nc3cccc(C(=O)O)c3)n2)s1	i
c1ccc(-c2csc(N3CCN(Cc4ccc5c(c4)OCO5)CC3)n2)cc1	i
COc1ccc(-n2ccnc2SCC(=O)Nc2cc(Cl)ccc2OC)cc1	i
O=C(CCCN1C(=O)c2cccnc2C1=O)N1CCN(c2ccccc2)CC1	0.49
CCOC(=O)c1cnc2c(C)cc(Cl)cc2c1Nc1cccc(C(=O)O)c1	i
O=C(c1cc(Nc2cccc(C(F)(F)F)c2)nc2ccccc12)N1CCCCC1	i
